# Measured values as given in PubChem BioAssay (NCI).
# This is part of a sample that, as a whole, favours compounds with a hit. Of some 79,000 tested, about 15% had one in any assay. Values without a mark were called inactive. Calls of active or inactive are those of the source. Cut-off read from the data, not from the text of the source: active = growth inhibition above about 70%; inactive = the rest.
# Key:
# [1] = NCI Yeast Anticancer Drug Screen. Data for the rad50 strain (AID 155);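 note: 0% = growth of vehicle-only cultures of the same strain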; details: S. cerevisiae rad50 strain growth inhibition, active compounds read high
# Outline: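 Vehicle-treated cultures provide the reference for the growth inhibition reported for compound-exposed, repair-deficient yeast.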
# [2] = NCI Yeast Anticancer Drug Screen. Data for the mec2-1 strain (AID 157); details: S. cerevisiae mec2-1 strain, active compounds read high
# Outline: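 Mutant yeast (mec2-1) grown with compound; growth inhibition relative to vehicle control reported.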
# [3] = NCI Yeast Anticancer Drug Screen. Data for the sgs1 mgt1 strain (AID 161);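 note: 0% = growth of cultures given vehicle only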; details: S. cerevisiae sgs1 mgt1 strain, active compounds read high
# Outline: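 Compounds are added to genetically altered yeast, and growth is compared with cultures given vehicle alone to give percent inhibition.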
# [4] = NCI Yeast Anticancer Drug Screen. Data for the cln2 rad14 strain (AID 165);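 note: 0% = growth equal to vehicle treated cultures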; details: S. cerevisiae cln2 rad14 strain, active compounds read high
# Outline: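 Readout is yeast growth inhibition versus vehicle-treated controls, using a strain with cln2 and rad14 alterations exposed to compound.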
# [5] = NCI Yeast Anticancer Drug Screen. Data for the bub3 strain (AID 167); details: S. cerevisiae bub3 mutant strain, active compounds read high
# Outline: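 Mutant yeast screening strain plus compound; vehicle-treated cultures serve as the 0% inhibition reference.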
# [6] = NCI Yeast Anticancer Drug Screen. Data for the mlh1 rad18 strain (AID 175); details: S. cerevisiae mlh1 rad18 strain growth inhibition, active compounds read high
# Outline: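 Genetically defined yeast (DNA repair-deficient) exposed to compounds; growth inhibition determined relative to vehicle.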
# [7] = at 5.0 µM (retest, dose inferred, filed as 0.5)
# [8] = at 50.0 µM (retest, dose inferred, filed as 5.0)
Compound,"growth inhibition [1, 7]","growth inhibition [1, 8]",growth inhibition ([1]; at 50.0 µM),"growth inhibition [2, 7]","growth inhibition [2, 8]",growth inhibition ([2]; at 50.0 µM),"growth inhibition [3, 7]","growth inhibition [3, 8]",growth inhibition ([3]; at 50.0 µM),"growth inhibition [4, 7]","growth inhibition [4, 8]",growth inhibition ([4]; at 50.0 µM),"growth inhibition [5, 7]","growth inhibition [5, 8]",growth inhibition ([5]; at 50.0 µM),"growth inhibition [6, 7]","growth inhibition [6, 8]",growth inhibition ([6]; at 50.0 µM)
COC(=O)c1c(C(N)=O)c(C)n(NC(=O)c2ccccc2)c1C,-6%,4%,5.75%,-5%,-1%,2.7%,-6%,0%,11.1%,-4%,6%,38.9%,-4%,3%,-2.65%,-4%,0%,11.5%
CCOC(=O)c1cc2c(nc1N)/C(=C/c1ccccc1)CCCC2,39%,95% (active),-24.4%,31%,96% (active),-34.6%,34%,96% (active),-29.2%,19%,80% (active),-15.4%,42%,97% (active),-11.4%,37%,95% (active),-21.1%
CC(C)C(=O)NNc1ccccc1,28%,77% (active),93.1% (active),1%,57%,34.2%,18%,70% (active),87.2% (active),15%,67%,93.2% (active),21%,95% (active),70.4% (active),39%,92% (active),83.2% (active)
O=C(NNS(=O)(=O)c1ccccc1)Nc1ccccc1,-21%,-15%,-13.4%,17%,-11%,5.85%,-3%,6%,7.45%,-1%,4%,3.8%,2%,1%,7.2%,4%,15%,-5.3%
Cc1ccc(N2C(=O)C(C)SC23C(=O)Nc2ccc(Cl)cc23)cc1 (configuration not stated),-8%,99% (active),98.5% (active),9%,99% (active),98.8% (active),-3%,98% (active),37.4%,0%,98% (active),97.8% (active),-8%,98% (active),98.8% (active),1%,99% (active),89% (active)
Nc1ccc(Sc2c3ccccc3nc3ccccc23)cc1,19%,59%,80.8% (active),16%,34%,63.3%,22%,98% (active),87.2% (active),19%,96% (active),71.8% (active),24%,98% (active),85% (active),18%,48%,60.1%
O=C1OC(c2ccccc2)CC1Cc1ccccc1 (configuration not stated),-10%,-15%,1.7%,-32%,3%,-0.25%,-2%,8%,-12.9%,9%,-5%,-6.55%,-2%,6%,29.1%,-17%,-21%,-33.8%
OC1C2COc3nc4ccccc4n3C(O2)C1O (configuration not stated),-153%,-165%,-7.3%,-54%,-57%,5.4%,-58%,-70%,-10.4%,-60%,-56%,33.6%,-69%,-84%,-14.9%,-117%,-118%,-7.05%
CCCCCCCCCCCCCCCCCC(=O)OCC(COC(=O)CCCN)OC(=O)CCCN (configuration not stated),18%,99% (active),98.7% (active),9%,99% (active),97.5% (active),3%,99% (active),98% (active),5%,96% (active),69%,5%,99% (active),98.6% (active),32%,99% (active),97.5% (active)
CCOC(=O)C1SC(=Nc2ccc(Cl)cc2)N=C1C (configuration not stated),14%,56%,88.8% (active),27%,37%,91.7% (active),26%,71% (active),89.8% (active),11%,66%,90% (active),19%,69%,88.8% (active),34%,66%,89.6% (active)
CC1CCC(C(C)C2C(O)CC3C4CC=C5CC(O)CCC5(C)C4CCC32C)NC1 (configuration not stated),-23%,81% (active),66.8%,1%,18%,25.1%,12%,96% (active),88.5% (active),3%,23%,23.8%,-1%,70% (active),10.9%,10%,54%,57.5%
CC(NNC(=S)N1CC2CCC(CC2)C1)c1cc2ccccc2cn1 (configuration not stated),97% (active),97% (active),96.9% (active),97% (active),99% (active),97.4% (active),98% (active),99% (active),94.5% (active),72% (active),61%,92.6% (active),98% (active),99% (active),98.2% (active),98% (active),99% (active),98% (active)
CCCCCCC(C)c1ccccc1O (configuration not stated) (tested in a mixture with another compound),25%,96% (active),92.2% (active),24%,100% (active),94% (active),25%,100% (active),94% (active),25%,100% (active),93.6% (active),37%,99% (active),93% (active),38%,99% (active),92.2% (active)
CCC[CH2][Ge]([CH2]CCC)([CH2]CCC)[O]C(C)=O,2%,9%,54.1%,0%,19%,27.3%,4%,21%,61.8%,1%,-1%,70.8% (active),-2%,6%,19.2%,2%,11%,52.8%
C[n+]1c(-c2cccc(OCCCCCCCCOc3cccc(-c4c5cc(N)ccc5c5ccc(N)cc5[n+]4C)c3)c2)c2cc(N)ccc2c2ccc(N)cc21,99% (active),97% (active),85.3% (active),99% (active),99% (active),88.2% (active),97% (active),98% (active),89.8% (active),98% (active),97% (active),89.8% (active),99% (active),98% (active),88.5% (active),96% (active),97% (active),89.3% (active)
Clc1cccc(N2CCN(c3c4c(nc5ccccc35)CCCCC4)CC2)c1,81% (active),94% (active),93% (active),93% (active),99% (active),95.5% (active),87% (active),96% (active),95.2% (active),28%,89% (active),93.2% (active),73% (active),93% (active),92.1% (active),92% (active),95% (active),93.9% (active)
OCC(O)C(O)C(O)C(O)C(O)C(/C=N/Nc1ccccc1)=N/Nc1ccccc1 (configuration not stated),-1%,81% (active),55.2%,-2%,95% (active),29.2%,0%,50%,35.2%,0%,71% (active),31.1%,18%,95% (active),56%,8%,92% (active),66.1%
COc1ccc(/C=N/Nc2ccccc2)cc1,7%,97% (active),98.5% (active),-12%,85% (active),99% (active),-6%,97% (active),98.9% (active),-9%,93% (active),98.7% (active),-17%,97% (active),99% (active),8%,96% (active),98.4% (active)
O=S(=O)(O)c1cc2ccccc2c(O)c1N=Nc1ccccc1,1%,97% (active),-33.1%,-1%,98% (active),-16%,1%,98% (active),-3.25%,-16%,97% (active),31.1%,-1%,98% (active),-0.1%,2%,98% (active),7.6%
